PubChem BioAssay AID1421 (Emory University Molecular Libraries Screening Center, 2008)
Among all 1,300 compounds or so, about 140 (11%) were called active. How the calls were made is not given here. Not all results are given here. Entries with a potency or affinity are not part of this list.

molecular target: Prostaglandin E2 receptor EP2 subtype (Homo sapiens) (UniProt P43116); test: compounds shifting PGE2 potency at EP2 – cell-based, human EP2, PGE2 EC50 shift, dose response (AID 1421); details: EP2-expressing cells, PGE2 EC50 shift by compound; at 20 µM
Sequence (P43116 whole entry, looked up): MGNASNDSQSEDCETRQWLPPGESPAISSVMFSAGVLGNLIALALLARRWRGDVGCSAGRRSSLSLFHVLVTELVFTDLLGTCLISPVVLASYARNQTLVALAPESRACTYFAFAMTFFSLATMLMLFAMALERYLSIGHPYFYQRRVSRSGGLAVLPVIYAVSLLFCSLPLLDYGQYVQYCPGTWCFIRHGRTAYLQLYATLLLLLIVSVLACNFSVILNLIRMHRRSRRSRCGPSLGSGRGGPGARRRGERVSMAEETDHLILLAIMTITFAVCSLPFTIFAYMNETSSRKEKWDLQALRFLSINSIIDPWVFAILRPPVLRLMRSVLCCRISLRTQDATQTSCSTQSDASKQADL

PGE2 EC50 with compound, inactive:
COC(=O)c1ccccc1NC(=O)C(C)Oc1ccccc1 (configuration not stated) 0.81 nM
c1ccc(Cc2nc3ccccc3n2Cc2ccccc2)cc1 0.31 nM
Cc1cccc(OCc2n[nH]c(=S)n2Cc2ccccc2)c1 0.47 nM
COCCn1c(SCC(=O)NCCc2ccccc2)nnc1-c1ccco1 0.68 nM
COc1ccc(C(=O)O)cc1NC(=S)NC(=O)c1ccc(-c2ccc(Cl)cc2)o1 462 nM
CC(C)n1c2ccccc2c2nnc(SCC(=O)Nc3ccccc3C(=O)O)nc21 1.63 nM
COc1ccc(C(=O)Nc2cc(C)nn2-c2nc3ccccc3[nH]2)c(OC)c1 0.24 nM
Cc1cc(C)n(-c2cc(-c3ccccc3)nc(C)n2)n1 0.22 nM
Cc1oc(-c2ccccc2)cc1C(=O)Nc1cccc(/C=C\C(=O)O)c1
c1cncc(-c2nc(N3CCOCC3)c3c4c(sc3n2)CCC4)c1 0.72 nM
Cc1ccc(C2CC(c3cccs3)=NN2C(=O)c2ccc(Br)o2)cc1 (configuration not stated) 0.31 nM
Cc1ccc(Cl)cc1NC(=S)N(Cc1ccco1)C(C)c1cccs1 (configuration not stated) 0.26 nM
Cc1ccccc1NC(=S)N(Cc1ccco1)C(C)c1cccs1 (configuration not stated) 0.4 nM
O=C(NCc1ccco1)c1ccc(=O)[nH]n1 0.48 nM
C/C(CCc1oc2ccccc2c1-c1ccc(C)o1)=N/O 0.47 nM
Cc1ccc(-c2cc3nn(-c4ccccc4)c(N)c3c(=O)o2)cc1 1.29 nM
Cc1ccc(N=Nc2c(N)[nH]n3c(=O)c4c(nc23)CCCC4)cc1 3.42 nM
O=C(O)COc1ccc2occ(C(=O)c3ccccc3)c2c1 0.37 nM
CCOc1nc(C)cc(C)c1S(=O)(=O)c1ccc(Cl)cc1 0.21 nM
CC(/C=C1\SC(=S)N(C(C(=O)O)C(C)C)C1=O)=C\c1ccccc1 (configuration not stated) 1.95 nM
COc1ccccc1CNC(=O)C1(c2ccc(Cl)cc2)CC1 0.43 nM
CCC(=O)N1CCN(c2nc(-c3ccccc3)c3c(c2C#N)CCCC3)CC1 0.31 nM
CCCCc1nc(N2CCOCC2)c(C#N)c2c1CCCC2 0.37 nM
CCOc1ccc(OCC)c(NC(=O)CN2CCN(c3cc(C)ccc3C)CC2)c1 0.45 nM
Cc1occc1-c1nnc(SCC(=O)Nc2ccccc2N2CCCCC2)n1C 1.17 nM
O=C(Cc1c(F)cccc1Cl)Nc1ccccc1N1CCCCC1 0.53 nM
O=C(CNCc1ccccc1Cl)Nc1ccccc1N1CCCCC1 0.81 nM
CC(C)(C)N(Cc1ccccc1)C(=O)c1ccc(Br)o1 0.51 nM
COC(=O)NC1(C(F)(F)F)C(=O)NC(C)=C1C(=O)OC (configuration not stated) 0.72 nM
CCOC(=O)C1=C(C)N(C)C(C)=C(C(=O)OCC)C1c1ccccc1 0.51 nM
CCOC(=O)N1CCC(=C2c3ccc(Cl)cc3CCc3cccnc32)CC1 0.38 nM
CC1CCN(c2nc(-c3ccncc3)nc3ccccc23)CC1 0.52 nM
Cc1nnc(SCC(=O)N2c3ccccc3C(C)(c3ccccc3)CC2(C)C)s1 (configuration not stated) 0.37 nM
O=C(c1ccc(Cl)cc1)c1oc2ccccc2c1CS(=O)c1ccc(Cl)cc1 (configuration not stated) 0.25 nM
O=C(COc1cccc2ccccc12)N1c2ccccc2CCc2ccccc21 0.35 nM
Clc1ccc(Cl)c(-c2ccc(/C=N/c3ncn[nH]3)o2)c1 2.61 nM
COc1ccccc1N(C(=O)NCc1ccccc1)C1=NCC(C)S1 (configuration not stated) 0.21 nM
CCn1c2ccc(OC)cc2c2nc3ccccc3nc21 0.85 nM
O=c1cc(N2CCCCC2)c(-c2ccccc2)nn1Cc1ccccc1Cl 0.4 nM
CC1=CC2C(C(C)C)CCC(C)(O)C2CC1 (configuration not stated) 0.83 nM
O=C(NCc1ccco1)C(c1cccs1)N(C(=O)Cc1cccs1)c1ccccc1 (configuration not stated) 0.44 nM
COc1ccc(-c2noc(-c3ccccc3-c3ccccc3)n2)cc1OC 0.17 nM
c1ccc(-c2noc(-c3cccc4ccccc34)n2)cc1 0.52 nM
COc1ccc(CCN(Cc2nc(-c3ccccc3)no2)Cc2nc(-c3ccccc3)no2)cc1OC 0.49 nM
COc1cc(-c2noc(-c3cccc(Cl)c3)n2)cc(OC)c1OC 0.47 nM
c1ccc(-c2noc(-c3ccccc3-c3ccccc3)n2)cc1 0.5 nM
Cc1ccc(-c2csc3ncnc(N4CCc5ccccc5C4)c23)cc1 0.42 nM
Cc1ccc(-c2nn3c(C)nnc3s2)cc1NCc1c(F)cccc1Cl 0.97 nM
CC(C)Sc1nc2sc3c(c2c2nnc(SCC(=O)NCc4ccco4)n12)CCCC3 0.83 nM
Cc1sc2ncnc(Sc3ccccc3C(=O)O)c2c1C 3.01 nM
COc1cccc(-c2nc(N3CC(C)CC(C)C3)c3ccccc3n2)c1O (configuration not stated) 0.13 nM
CCSc1nc2c(c(=O)[nH]c(=O)n2C)n1Cc1ccc(Cl)cc1 0.83 nM
C=CCOc1ccccc1CNc1cccc(F)c1 0.37 nM
CCOc1cccc(CNc2ccc(O)cc2)c1OCc1ccccc1Cl 0.8 nM
Cc1cc(SC(C)C(=O)O)nc2ccccc12 (configuration not stated) 1.16 nM
O=C(CSc1ncnc2c1oc1ccccc12)Nc1ccccc1F 1.24 nM
O=[N+]([O-])c1ccc(Cl)c2c1C1C=CCC1C(c1ccccn1)N2 (configuration not stated) 0.53 nM
CC(=O)N(c1cccc(Br)c1)C1C=CS(=O)(=O)C1 (configuration not stated) 0.92 nM
Cc1nnc(SCC(=O)NC2CCCCC2)n1C1CCCCC1 0.89 nM
CC(NC(c1ccccc1)c1ccccc1)C(=O)N1CCCc2ccccc21 (configuration not stated) 0.36 nM
Cc1ccc(C(=O)O)cc1NC(=S)NC(=O)c1ccc(-c2ccccc2)cc1 1.3 nM
O=C(COc1ccccc1)Nc1cc(C(F)(F)F)ccc1N1CCCC1 0.31 nM
